The values that follow come from PubChem BioAssay (NCI).

The panel holds about 83,000 compounds, 20% with a hit somewhere; the sample as a whole holds those more often.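 Cells were grown in 96-well plates and exposed to the test compound at a single concentration for 48 hours; results are reported as percent growth, with values below 10 considered active.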 The source made the active and inactive calls.

One assay deals with OVCAR-3 ovarian. Description: NCI-60 one-dose screen, 48 h (100 = growth as untreated, 0 = no growth, -100 = all killed). The settings on record: 10 µM unless noted.
As to `COc1ccc(/C=N/NC(=O)CSc2nc(-c3cnccn3)cc(-c3cccs3)c2C#N)cc1OC`, the growth is 99% (inactive).

As for `Clc1cccc(/C=N/Nc2nc(N/N=C/c3cccc(Cl)c3)nc(N3CCCCC3)n2)c1`, the growth was 91.4% (inactive). On to `NS(=O)(=O)c1nnc(/N=C/c2c(O)[nH]c3ccccc23)s1`, for which the growth is 107% (inactive). Consider `Nc1nc(=O)n([C@H]2C[C@H](O)[C@@H](CO)O2)cc1C=O`, for which the growth is 116% (inactive). On to `Cc1ccc(-c2csc(N/N=C/c3cccs3)n2)cc1`, for which the growth was 104% (inactive).

In the case of `CCCCCCOC(=O)c1cc(-c2ccc(F)cc2)nc2ccccc12`, the growth was 104% (inactive).

On to `COc1cc2oc(-c3cccc(NC(=O)c4cccc([N+](=O)[O-])c4)c3)cc(=O)c2c(OC)c1OC`, for which the growth was 59% (inactive).

Turning to `C=C(C)[C@@H]1CC[C@]2(COCCCNCCCN)CC[C@]3(C)[C@H](CC[C@@H]4[C@@]5(C)CC[C@H](O)C(C)(C)[C@@H]5CC[C@]43C)[C@@H]12`, the growth is -77.5% (active). Same read-out and setting: in the case of `CN1c2ccccc2Sc2cc(/C=N/Nc3ccnc4cc(Cl)ccc34)ccc21` it was 90.8% (inactive). On the same count and under the same terms, in the case of `Cn1c(SCC(=O)c2ccc(F)cc2)nc2ccccc2c1=O` it was 104% (inactive); in that of `CC(=O)OCCCCN1C=C/C(=C\C(=O)n2ccc3ccccc32)c2ccccc21`, 100% (inactive); in that of `CCCNNC(=O)c1ccc(-c2ccc(NC(=O)CCCCCCC(=O)N[C@H](C(=O)N3C[C@H](O)C[C@H]3C(=O)N[C@@H](C)c3ccc(-c4scnc4C)cc3)C(C)(C)C)cc2)cc1`, 30.2% (inactive). Still for that read-out and setting: to `CCOC(=O)c1cccc(NC2=C(Cl)C(=O)c3nc(C)ccc3C2=O)c1` belongs 46.1% (inactive); to `CC(C)(C)Nc1nc2c(OCCc3ccccc3)cccn2c1-c1cccc(Oc2ccccc2)c1`, 24% (inactive); to `CCOC(=O)c1c(NC(=O)c2ccc(C(F)(F)F)cc2)sc2c3c(ccc12)OCN(C)C3`, 2.17% (active). Turning to `COc1ccccc1/C=C1\Oc2ccc(O)c(O)c2C1=O`, the growth was 102% (inactive). Regarding `COc1ccc(C(C)=C(c2ccc(OCCN3CCCCCC3)cc2)c2ccc(OCCN3CCCCCC3)cc2)cc1`, the growth was -47.2% (active). Regarding `Cc1ccc2c(n1)C(=O)C(Cl)=C(Nc1cccc(C(F)(F)F)c1)C2=O`, the growth was -86.3% (active).

Regarding `CCC(=C(c1ccc(OCCN2CCCCCC2)cc1)c1ccc(OCCN2CCCCCC2)cc1)c1ccc(Cl)cc1`, the growth was 30.8% (inactive). On the same count and under the same terms, in the case of `CC(Nc1c(C#N)cnc2ccc(-c3cncc(-c4n[nH]c(=O)o4)c3)cc12)c1ccccc1` (centres undefined) it was 3.98% (active); in that of `Cn1cc(-c2cc3ncnc(Nc4ccc(CC(=O)Nc5nc(C(C)(C)C)cs5)cc4)c3s2)cn1`, 62.3% (inactive); in that of `CCOC(=O)C1=C(C)NC(C)=C(C(=O)OC(C)C)C1c1cccc(C#N)c1` (centres undefined), 105% (inactive). For the compound `Cc1cc2nc(C(Cl)Cl)nc(-c3ccc(S(=O)(=O)N(C)C)cc3)n2n1`, the growth is 78.4% (inactive).

A further assay relates to HS 578T breast. The assay is described as above. The note with it: 10 µM unless noted.
Turning to `COc1ccc(/C=N/NC(=O)c2c(N)nn(C)c2Nc2ccccc2)cc1Oc1ccccc1`, the growth is 93.6% (inactive).

As for `COc1ccc(/C=N/N=C(/c2ccccc2)c2ccc3nc(-c4ccc(Cl)cc4)[nH]c3c2)cc1`, the growth was 97.4% (inactive). Still for that read-out and setting: in the case of `O=C(Nc1cc(C(F)(F)F)cc(C(F)(F)F)c1)Nc1ccc2oc(=O)ccc2c1` it was 36.8% (inactive); in that of `COc1ccc(/C=N/NC(=O)CSc2nc(-c3cnccn3)cc(-c3cccs3)c2C#N)cc1OC`, 69.8% (inactive); in that of `CNC(=O)c1cc(N2CCc3cc(NC(=O)Nc4ccc(N5CCN(C)CC5)c(C(F)(F)F)c4)ccc32)ccn1`, 61.4% (inactive).

Consider `NS(=O)(=O)c1nnc(/N=C/c2c(O)[nH]c3ccccc23)s1`, for which the growth is 102% (inactive). Turning to `COc1ccc(-c2cc(-c3ccc(N(C)C)cc3)n3c(n2)nc2ccccc23)cc1`, the growth was 82.4% (inactive). On the same count and under the same terms, to `Nc1nc(=O)n([C@H]2C[C@H](O)[C@@H](CO)O2)cc1C=O` belongs 129% (inactive); to `Cc1ccc(-c2csc(N/N=C/c3cccs3)n2)cc1`, 105% (inactive). Same read-out and setting: in the case of `CCCCCCOC(=O)c1cc(-c2ccc(F)cc2)nc2ccccc12` it was 94.1% (inactive). As to `COc1cc2oc(-c3cccc(NC(=O)c4cccc([N+](=O)[O-])c4)c3)cc(=O)c2c(OC)c1OC`, the growth was -10.3% (active).

For the compound `COc1cccc(N2CCN(C3=C(Cl)C(=O)c4ncccc4C3=O)CC2)c1`, the growth is 84.4% (inactive). Same read-out and setting: to `CCCCCCNC(=O)Oc1ccc(/C(=C(/C)c2ccc(Cl)cc2)c2ccc(OCCN3CCCCCC3)cc2)cc1` belongs 63.8% (inactive). The same measure, in the same setting: to `COc1ccc(/C(=N\NC(N)=S)c2ccc(Cl)cc2)cc1OC` belongs 3.4% (active). With `Brc1ccc2[nH]cc(-c3nn4cc(-c5nccs5)nc4s3)c2c1`, the growth was -0.729% (active). With `CN1c2ccccc2Sc2cc(/C=N/Nc3ccnc4cc(Cl)ccc34)ccc21`, the growth is 105% (inactive).

`Cn1c(SCC(=O)c2ccc(F)cc2)nc2ccccc2c1=O`: the growth is 101% (inactive). On the same count and under the same terms, to `CC(=O)OCCCCN1C=C/C(=C\C(=O)n2ccc3ccccc32)c2ccccc21` belongs 102% (inactive); to `O=C(/C=C/c1ccc(F)cc1)Nc1cccc2cccnc12`, 112% (inactive). Still for that read-out and setting: to `CCCCOc1ccc(S(=O)(=O)N2CCN(c3nc(C)cc(N4CCOCC4)n3)CC2)cc1` belongs 63.6% (inactive); to `CCCNNC(=O)c1ccc(-c2ccc(NC(=O)CCCCCCC(=O)N[C@H](C(=O)N3C[C@H](O)C[C@H]3C(=O)N[C@@H](C)c3ccc(-c4scnc4C)cc3)C(C)(C)C)cc2)cc1`, 30.3% (inactive). On the same count and under the same terms, to `CCOC(=O)c1cccc(NC2=C(Cl)C(=O)c3nc(C)ccc3C2=O)c1` belongs 111% (inactive); to `CC(C)(C)Nc1nc2c(OCCc3ccccc3)cccn2c1-c1cccc(Oc2ccccc2)c1`, 13.9% (inactive). Regarding `O=C(CCCCCCNC(=O)c1csc(Br)n1)NO`, the growth was 58.3% (inactive).

Turning to `CCOC(=O)c1c(NC(=O)c2ccc(C(F)(F)F)cc2)sc2c3c(ccc12)OCN(C)C3`, the growth was 78.7% (inactive).

As for `O=C1C(N2CCN(c3ccccc3)CC2)=C(Cl)C(=O)c2ncccc21`, the growth was 79.8% (inactive). Turning to `COc1ccccc1/C=C1\Oc2ccc(O)c(O)c2C1=O`, the growth was 87.9% (inactive). With `COc1cccc2c1C=CC1(O2)Oc2cccc(OC)c2C=C1C` (centres undefined), the growth was 20.8% (inactive). Same read-out and setting: in the case of `COc1ccc(C(C)=C(c2ccc(OCCN3CCCCCC3)cc2)c2ccc(OCCN3CCCCCC3)cc2)cc1` it was -52.1% (active). On the same count and under the same terms, to `O=C(CCCCCCN1CC(=O)N2[C@@H](c3ccccc3Br)c3[nH]c4ccccc4c3C[C@H]2C1=O)NO` belongs 59.6% (inactive); to `Cc1ccc2c(n1)C(=O)C(Cl)=C(Nc1cccc(C(F)(F)F)c1)C2=O`, 116% (inactive); to `CCC(=C(c1ccc(OCCN2CCCCCC2)cc1)c1ccc(OCCN2CCCCCC2)cc1)c1ccc(Cl)cc1`, -51% (active). Still for that read-out and setting: in the case of `CC(Nc1c(C#N)cnc2ccc(-c3cncc(-c4n[nH]c(=O)o4)c3)cc12)c1ccccc1` (centres undefined) it was -22.2% (active). For the compound `Cn1cc(-c2cc3ncnc(Nc4ccc(CC(=O)Nc5nc(C(C)(C)C)cs5)cc4)c3s2)cn1`, the growth is 47.3% (inactive). Same read-out and setting: in the case of `CCOC(=O)C1=C(C)NC(C)=C(C(=O)OC(C)C)C1c1cccc(C#N)c1` (centres undefined) it was 98% (inactive); in that of `Cc1cc2nc(C(Cl)Cl)nc(-c3ccc(S(=O)(=O)N(C)C)cc3)n2n1`, 72.7% (inactive).
